Laboratory results as given in PubChem BioAssay AID449762 (Southern Research Specialized Biocontainment Screening …, 2010).
In all, about 330,000 compounds went through this assay and about 1,900 (0.58%) were called active. Not shown: some 4% with an inconclusive outcome. Only a sample is shown. Potency and affinity values are given separately. Unmarked numbers belong to inactive results. No stated cut-off is given here; in the data, inconclusive means inhibition above about 70% without an active follow-up result; inactive means below that.

Assay: M. tuberculosis growth inhibition, HTS (AID 449762);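 further: bacterial growth assessed after seven days of incubation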
Conditions: M. tuberculosis H37Rv growth inhibition, 7H9 media; at 25 µM; stronger effect = higher value

| Compound | inhibition [%] |
| --- | --- |
| COc1cc(C(C(=O)NCC2CCCO2)N(C(=O)Cn2nnc3ccccc32)c2ccc(C(C)=O)cc2)ccc1O (configuration not stated) | -7.43 |
| CCCCNC(=O)C1CC(c2ccccc2[N+](=O)[O-])=NO1 (configuration not stated) | 0.43 |
| CCOC(=O)c1ccc(CSc2nnc(N)s2)cc1 | 3.29 |
| CCOC(=O)CSc1nc(C2CC2)cc(-c2ccc(Cl)cc2)c1C#N | -4.91 |
| Cc1ccc(-c2nnc(Sc3nc4ccccc4o3)c3ccccc23)cc1 | -10.4 |
| Clc1ccc(-c2nnc(Sc3nc4ccccc4o3)c3ccccc23)cc1 | -4.13 |
| CCc1nc2cccnc2n1-c1ccc(CC(=O)O)cc1 | -1.43 |
| Fc1ccc(N2CCN(C(=S)NCc3ccco3)CC2)cc1 | 1.09 |
| CC1CCCN(C(=S)SCC(=O)c2cc(Br)cc(Br)c2O)C1 (configuration not stated) | 1.93 |
| O=C(CSC(=S)N1CCCC1)c1ccccc1 | -7.15 |
| Cc1cc(NC(=O)CSc2n[nH]c(CC(C)C)n2)no1 | -10.9 |
| Cc1ncc(CN2CCC(n3nccc3NC(=O)c3ccccc3)CC2)s1 | -15.1 |
| CCn1cc2nc(SCC(=O)Nc3ccc(F)cc3F)n(Cc3ccccc3)c(=O)c2n1 | -4.3 |
| CN(C)CCCN(C(=O)c1ccc(Br)s1)c1nc2cc3c(cc2s1)OCCO3 | 9.92 |
| CN(C)CCCN(C(=O)c1cc2cc([N+](=O)[O-])ccc2s1)c1nc2cc3c(cc2s1)OCCO3 | -1.83 |
| COc1ccc(C(C[N+](=O)[O-])c2c(-c3ccccc3)cc3ccccn23)cc1OC (configuration not stated) | -0.65 |
| COc1ccc(C(C[N+](=O)[O-])c2c(-c3ccccc3)cc3ccccn23)cc1 (configuration not stated) | -3.56 |
| Cc1cccc(Cn2c(SCC(=O)Nc3ccccc3)nc3c2c(=O)[nH]c(=O)n3C)c1 | -13.5 |
| CCCC(c1nnnn1CC1CCCO1)N1CCN(c2cc(Cl)ccc2C)CC1 (configuration not stated) | 1.1 |

| Compound | inhibition [%] |
| --- | --- |
| CCCCCCCc1nc2nc(C)c(Br)c(=O)n2[nH]1 | 8.34 |
| CCCn1c(SCC(=O)Nc2ccc3c(c2)OCCO3)nnc1-c1ccco1 | -7.16 |
| O=C(C[C@H]1C/C=C\C[C@H](NC(=O)OCC2c3ccccc3-c3ccccc32)C(=O)OC[C@@H]2CCCN2C1=O)N[C@H](CO)Cc1ccccc1 | -0.02 |
| O=C(C[C@@H]1C/C=C\C[C@H](NC(=O)OCC2c3ccccc3-c3ccccc32)C(=O)OC[C@@H]2CCCN2C1=O)N[C@@H](CO)Cc1ccccc1 | 1.79 |
| Cc1occc1-c1nnc(SCC(=O)N(C)c2ccccc2)n1C | -1.83 |
| CC(C)(c1ccccc1)c1ccc(OCC(O)CN2CCCC2)cc1 (configuration not stated) | 1.65 |
| CC(=O)c1ccc(OCC(O)COc2ccc(C(C)=O)cc2)cc1 | 6.86 |
| O=C(O)c1ccc(NC(=O)c2cccc(S(=O)(=O)Nc3ccc(C(=O)O)cc3)c2)cc1 | -1.83 |
| COc1ccccc1N1CCN(CC(=O)Nc2ccccc2C(=O)NCCc2ccccc2)CC1 | 33.8 |
| O=C(CN1CCN(c2ccc(O)cc2)CC1)Nc1ccccc1C(=O)NCCc1ccccc1 | -9.61 |
| COc1cc(NS(=O)(=O)c2cc3c(cc2C)NC(=O)CO3)cc(OC)c1 | -11.6 |
| OC(Cn1ccnc1)c1ccc(Cl)cc1Cl (configuration not stated) | -8.18 |
| OC(COc1ccc(Cl)cc1Cl)Cn1ccnc1 (configuration not stated) | -1.41 |
| CCOC(=O)C1=C(CC)Nc2ccccc2N/C1=N\S(=O)(=O)c1ccccc1OC | -0.62 |
| CC1(C)Cc2c(sc(NC(=O)C(C)(C)C)c2C#N)C(C)(C)N1 | -3.46 |
| COc1cc(N=c2ssnc2Cl)cc(OC)c1OC | -3.23 |
| Cc1ccc(N=c2ssnc2Cl)cc1 | 0.3 |
| O=C(O)c1ccc(S(=O)(=O)N2CCC(n3nnc4cc(C(F)(F)F)ccc43)CC2)cc1 | 1.41 |
| C/C(=N\Nc1cc(Cl)nc(C)n1)c1ccccc1 | 5.34 |

| Compound | inhibition [%] |
| --- | --- |
| C/C(=N\Nc1cc(Cl)nc(C)n1)c1ccc(C)cc1 | 66.8 |
| Cc1ccc(S(=O)(=O)N2CCN(C(=O)COC(=O)/C=C/c3ccc(F)cc3)CC2)c(C)c1 | -1.22 |
| CCCOc1ccc(N2CC(C(=O)Nc3ccccc3C(=O)NC)CC2=O)cc1 (configuration not stated) | -2.1 |
| COc1ccc(C(=O)CSc2ncnc3nc[nH]c23)cc1 | -0.73 |
| O=C(CSc1ncnc2nc[nH]c12)c1ccccc1 | 9.21 |
| O=C(c1ccc(Cl)cc1)C1CCN(C(=O)c2ccc(F)cc2)CC1 | 4.03 |
| Cc1ccc(OC(=O)CN2C(=O)c3ccccc3C2=O)cc1C | -4.28 |
| Cc1cc(C)cc(OC(=O)CCN2C(=O)c3ccccc3C2=O)c1 | -5.68 |
| CC(C)c1ccc(OCC(=O)N(Cc2ccco2)C2CCS(=O)(=O)C2)cc1 (configuration not stated) | 11.8 |
| CCC(=O)N1CC(=O)Nc2ccc(F)cc2C1c1ccccc1 (configuration not stated) | -3.58 |
| CC(C)NC(=O)N(C)C[C@H]1Oc2c(NC(=O)C3CC3)cccc2C(=O)N([C@H](C)CO)C[C@@H]1C | 1.1 |
| CCOc1cccc(N(C(=O)C2COc3ccccc3O2)C(C(=O)NC2CCCCC2)c2ccc(O)cc2)c1 (configuration not stated) | -4.43 |
| CC(C)CCNC(=O)C(c1ccc(O)cc1)N(Cc1cccs1)C(=O)C1COc2ccccc2O1 (configuration not stated) | 22.4 |
| CC(=O)N1CCOc2ccc(S(=O)(=O)N3CCC(C(=O)Nc4ccc(C)c(C)c4)CC3)cc21 | 5.83 |
| CC(Oc1ccc2c3c(c(=O)oc2c1)CCCC3)C(=O)NCc1ccccn1 (configuration not stated) | 33.2 |
| CC(Oc1cc2oc(=O)c3c(c2cc1Cl)CCC3)C(=O)NCc1ccccn1 (configuration not stated) | 31 |
| CCNc1cc(N2CCN(C)CC2)ccc1[N+](=O)[O-] | -1.18 |
| COc1cccc(NC(=S)N2CCc3cc(OC)c(OC)cc3C2)c1 | 1.01 |
| CCOc1ccc(S(=O)(=O)N(C)c2ccc(OCC(=O)NCc3ccc(C(=O)OC)cc3)cc2)cc1 | -3.45 |
